From PubChem BioAssay AID875 (National Center for Advancing Translational Sciences (NCATS), 2007)
Out of some 75,000 compounds screened, about 35 (0.05%) were called active. Where a call stands in place of a potency, no number is given. For the sample, actives were picked, then their nearest neighbours and some compounds at random. A number with no mark means an inactive call. Calls follow the shape of the dose curve; as a rule, active = well fitted inhibition curve with a large enough effect; inconclusive = small, poorly fitted or top-dose-only effect; inactive = no such curve, though single readings can be large or run the other way.

target: Breast cancer type 1 susceptibility protein (Homo sapiens) (UniProt P38398); experiment: qHTS Assay for Inhibitors of BRCT-Phosphoprotein Interaction (Green Fluorophore); settings: BRCA1 BRCT-phosphopeptide binding, green fluorescence polarization; series mostly up to 76.9 µM
Description: NIH Molecular Libraries Screening Centers Network [MLSCN]
NIH Chemical Genomics Center [NCGC]
PI Name: Natarajan, Amarnath; University of Texas
A complex of BRCT (C-terminal portion of BRCA1, MW ~35 kDa, His-tagged) and fluorescently labeled pBACH1 phosphorylated 10 aa peptide fragment of BACH1, a helicase implicated in DNA repair, is incubated with library members. Inhibitors of BRCT-pBACH1 binding are detected by a decrease in the fluorescence polarization (FP) of the fluorophore. In order to minimize the effect of fluorescence artifacts and to increase the overall robustness of the screen, the compound library members were incubated in separate reactions with fluorescein labeled probe-protein complexes. Protein and labeled probes were supplied by Dr. Amarnath Natarajan, Department of Pharmacology and Toxicology, University of Texas Medical Branch Galveston, TX.
Assay Buffer: 16mM Na2HPO4, 4 mM NaH2PO4, 150 mM NaCl, 1 mM EDTA, 1 mM DTT, 0.02% NaN3, and 0.01% Tween 20 at pH 7.3.
100 nM labeled decapeptide/250 nM protein in columns 1, 2, 5 - 48. Titration of unlabeled decapeptide control (from 10 mM, then 1:2 dilution in duplicate) pin-transferred to column 2, rows 1 to 16. Column 1 is neutral.
Three uL of reagents were dispensed to 1536-well Greiner black solid-bottom plates. Compounds and controls (23 nL) were transferred
via Kalypsys PinTool. The plates were incubated for 12 min at room temperature, and then read on ViewLux (Perkin-Elmer) High throughput CCD imager using FITC for the fluorescein-labeled decapeptide probe polarization filter sets. During dispense, reagent bottles were kept submerged into 4 deg C water bath and all liquid lines were covered with aluminum foil to minimize probe and protein degradation. All screening operations were performed on a Kalypsys robotic system (Kalypsys, Inc., San Diego, CA) containing one RX-130 and two RX-90 anthropomorphic robotic arms. The timing and order of assay plates passing through the screening system were adjusted such that each compound library plate was assayed against the fluorescein- and rhodamine-labeled assay systems at immediately adjacent time points.
Potency is read from the fitted curve at half-maximal effect.

Chain of Breast cancer type 1 susceptibility protein (Homo sapiens) (P38398 whole entry, looked up): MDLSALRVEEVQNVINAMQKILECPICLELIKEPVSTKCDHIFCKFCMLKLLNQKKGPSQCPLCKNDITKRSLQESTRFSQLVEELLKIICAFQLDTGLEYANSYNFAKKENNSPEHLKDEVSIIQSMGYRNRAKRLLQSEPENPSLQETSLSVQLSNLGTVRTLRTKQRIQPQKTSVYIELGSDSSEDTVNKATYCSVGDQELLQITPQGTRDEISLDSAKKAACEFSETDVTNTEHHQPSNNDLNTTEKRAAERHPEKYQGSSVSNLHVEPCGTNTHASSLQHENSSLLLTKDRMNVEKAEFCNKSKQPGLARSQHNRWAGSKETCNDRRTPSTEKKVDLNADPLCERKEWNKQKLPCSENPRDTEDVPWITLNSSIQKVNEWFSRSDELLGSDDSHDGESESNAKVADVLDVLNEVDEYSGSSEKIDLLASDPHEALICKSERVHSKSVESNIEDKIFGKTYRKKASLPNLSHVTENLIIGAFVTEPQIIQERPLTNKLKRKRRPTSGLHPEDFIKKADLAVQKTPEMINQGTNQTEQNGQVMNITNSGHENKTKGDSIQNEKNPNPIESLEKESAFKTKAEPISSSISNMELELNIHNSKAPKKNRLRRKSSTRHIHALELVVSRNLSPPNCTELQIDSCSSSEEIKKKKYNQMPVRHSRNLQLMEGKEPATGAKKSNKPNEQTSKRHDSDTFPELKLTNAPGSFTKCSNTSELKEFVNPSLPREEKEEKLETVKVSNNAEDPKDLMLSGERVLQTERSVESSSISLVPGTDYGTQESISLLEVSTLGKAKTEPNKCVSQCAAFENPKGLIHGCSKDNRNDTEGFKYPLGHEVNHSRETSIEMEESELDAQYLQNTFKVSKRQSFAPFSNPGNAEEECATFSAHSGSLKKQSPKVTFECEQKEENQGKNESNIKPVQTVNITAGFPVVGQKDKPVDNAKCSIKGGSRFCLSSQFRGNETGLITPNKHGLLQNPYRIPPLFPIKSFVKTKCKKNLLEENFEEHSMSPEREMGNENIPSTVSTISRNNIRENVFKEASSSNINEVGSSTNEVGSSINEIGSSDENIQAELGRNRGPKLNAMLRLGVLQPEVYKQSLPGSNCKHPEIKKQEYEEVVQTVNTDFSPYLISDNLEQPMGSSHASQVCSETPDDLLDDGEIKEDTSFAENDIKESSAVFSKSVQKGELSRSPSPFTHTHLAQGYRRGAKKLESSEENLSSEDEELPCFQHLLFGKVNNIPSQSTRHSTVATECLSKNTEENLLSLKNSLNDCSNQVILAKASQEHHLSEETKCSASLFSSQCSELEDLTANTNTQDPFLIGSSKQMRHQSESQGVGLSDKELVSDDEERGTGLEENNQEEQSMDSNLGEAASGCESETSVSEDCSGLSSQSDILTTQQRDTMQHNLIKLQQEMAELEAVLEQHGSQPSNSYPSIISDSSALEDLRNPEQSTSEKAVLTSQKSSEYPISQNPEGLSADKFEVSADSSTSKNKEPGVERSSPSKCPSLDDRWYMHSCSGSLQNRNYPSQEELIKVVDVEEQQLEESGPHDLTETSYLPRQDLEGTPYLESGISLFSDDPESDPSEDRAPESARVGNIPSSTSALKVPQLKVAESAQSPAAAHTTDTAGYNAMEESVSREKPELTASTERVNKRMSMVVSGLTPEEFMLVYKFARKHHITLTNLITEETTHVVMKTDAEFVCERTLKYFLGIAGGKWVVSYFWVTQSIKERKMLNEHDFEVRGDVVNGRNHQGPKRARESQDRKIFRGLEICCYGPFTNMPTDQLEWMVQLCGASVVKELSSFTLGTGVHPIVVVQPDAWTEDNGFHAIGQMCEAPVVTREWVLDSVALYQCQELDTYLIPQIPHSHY

| SMILES | activity change, negative = inhibition | Potency |
| --- | --- | --- |
| O=C(NCC12CC3CC(C1)CC(CNC(=O)N1CCCC1)(C3)C2)N1CCCC1 | inactive | – |
| CCNc1nc(NCC)nc(N(C)n2cnnc2)n1 | inactive | – |
| COc1ccc(-c2oc3cc(OC)ccc3c2C(=O)c2ccc(C#N)cc2)cc1 | inactive | – |
| CCOC(=O)CN1C(=O)C(O)(CC(=O)c2ccccn2)c2ccccc21 (stereo unspecified) | inactive | – |
| C/C(O)=C\c1nc(=O)c2c(C)cc(C)nc2n1-c1ccccc1 | inactive | – |
| CC(C(=O)Nc1ccccc1-c1ccccc1)N1CCOCC1 (stereo unspecified) | inactive | – |
| CCCC(NC(=O)c1ccccc1)c1nc2ccccc2n1Cc1ccc(C(=O)OC)o1 (stereo unspecified) | inactive | – |
| CCOc1ccc(C2C(C(=O)O)c3ccccc3C(=O)N2CCN2CCOCC2)cc1 (stereo unspecified) | inactive | – |
| COc1ccccc1-c1nc(NCc2cccs2)c2ccccc2n1 | inactive | – |
| Cc1nnc(NC2=NCCCCC2)o1 | inactive | – |
| Cc1ccc(S(=O)(=O)NC(=O)NN2C[C@H]3CCC[C@@H]3C2)cc1 | inactive | – |
| CC(=O)OCC(=O)[C@@]1(O)CCC2C3CCC4=CC(=O)CC[C@@]4(C)[C@]3(F)C(O)C[C@]21C (stereo partly specified) | -2.43% [at 3.08 µM] | – |
| O=C(c1cc(C(F)(F)F)cc(C(F)(F)F)c1)N1CCC2(CCCN(Cc3ccncc3)C2)CC1 | inactive | – |
| Cc1csc(-c2nc3ccccc3n2C)n1 | inactive | – |
| Cc1ccc(-c2noc(-c3ccccc3C(=O)NCC3CCCO3)n2)cc1 (stereo unspecified) | inactive | – |
| O=C(Nc1ccccc1N1CCCCC1)c1ccc2nccnc2c1 | inactive | – |
| O=C(O)[C@H](CCc1ccccn1)c1ccccc1 | 0.305% [at 15.4 µM] | – |
| CCc1c(C)nc2cc(-c3cccs3)[nH]n2c1=O | inactive | – |
| CCOC(=O)/C=c1\s/c(=C\c2ccccc2OC)c(=O)n1CC(=O)N1CCOCC1 | inactive | – |
| CN(C)CCOC(=O)C(c1ccccc1)C1(O)CCCC1 (stereo unspecified) | -1.8% [at 3.08 µM] | – |
| Cc1ccccc1OCC(=O)Nc1ccc(N2CCN(C(=O)C(C)C)CC2)c(Cl)c1 | inactive | – |
| COC(=O)[C@@H]1C[C@@]2(O)[C@H](O)[C@H](O)[C@H](O)C[C@H]2N1CC1CCCCC1 | inactive | – |
| COC1C[C@@H](O[C@@H]2C(C)C(=O)OC(C)C(C)C(O)C(C)C(=O)[C@@]3(CO3)CC(C)C(OC3OC(C)CC(N(C)C)C3O)C2C)OC(C)[C@@H]1O (stereo partly specified) | -1.55% [at 3.08 µM] | – |
| CCOC(=O)C1=C(CNC2CCCCC2)NC(=O)NC1c1cc(C)ccc1C (stereo unspecified) | inactive | – |
| COc1ccc2c(c1)C=CC1(O2)N(CCO)c2ccccc2C1(C)C (stereo unspecified) | inactive | – |
| O=c1c(O)c(-c2ccc(O)cc2)oc2ccccc12 | -3.22% [at 3.08 µM] | – |

| SMILES | activity change, negative = inhibition | Potency |
| --- | --- | --- |
| COc1cc2c(cc1O)C(SC)=NC(C)(C)C2 | inactive | – |
| COc1ccc2c(=O)cc(-c3ccccc3)oc2c1O | inactive | – |
| CC(=O)c1sc2nc(SCC(=O)N3CCCCC3)[nH]c(=O)c2c1C | inactive | – |
| Cc1c(S(=O)(=O)O)oc2c1C(=O)C(=O)c1c-2ccc2c1CCCC2(C)C | – | 31.6 µM (active) |
| CCn1c(CNC(=O)c2ccc(OC)c(OC)c2)nnc1SCC(=O)Nc1ccccc1 | inactive | – |
| COc1ccccc1CNC(=O)C1CCN(S(C)(=O)=O)CC1 | inactive | – |
| Cc1cc(C)c(C#N)c(SCS(=O)c2ccc(C(C)(C)C)cc2)n1 (stereo unspecified) | inactive | – |
| Cc1cccc(-c2cc(=O)c3cc(C)ccc3o2)c1 | inactive | – |
| O=C(O)C1CCN1C1CCCCC1 (stereo unspecified) | inactive | – |
| COc1ncc2nc(-c3ccc(Cl)cc3)c(=O)n(-c3ccccc3)c2n1 | inactive | – |
| Cc1ccc(OS(=O)Nc2cccc3nccnc23)cc1 (stereo unspecified) | inactive | – |
| Cc1c(C(=O)CN2CCOCC2)[nH]c2ccccc12 | inactive | – |
| O=S(=O)(/C=C/c1ccccc1)NCCc1ccccn1 | inactive | – |
| O=C(NCCCN1CCOCC1)c1cc(-c2ccc(Cl)cc2)on1 | inactive | – |
| Cc1c(S(=O)(=O)O)ccc(N=Nc2c(O)c(C(=O)O)cc3ccccc23)c1Cl | -3.5% [at 15.4 µM] | – |
| Cc1ccc(C)c(NC(=O)C2CC(=O)N(C(C)C)C2)c1 (stereo unspecified) | inactive | – |
| Cc1ccc2nc(NC3=NCN(CCc4ccccc4)CN3)nc(C)c2c1 | inactive | – |
| CCNS(=O)(=O)c1ccc(NC(=O)Nc2cccc(OC)c2)cc1 | inactive | – |
| COC(=O)[C@@H]1C[C@@]2(O)[C@H](O)[C@H](O)[C@H](O)C[C@H]2N1Cc1ccc(C(C)(C)C)cc1 | inactive | – |
| COc1cc(-c2nc(S(=O)(=O)c3ccc(Cl)cc3)c(N(C)C)o2)cc(OC)c1OC | inactive | – |
| O=C(CN1CCN(C(=O)c2ccco2)CC1)Nc1ccc(Cl)c(C(F)(F)F)c1 | inactive | – |
| COc1ccc(NC(=O)CSc2nnc(-c3cccs3)n2Cc2ccco2)cc1OC | inactive | – |
| C(=C\c1ccccc1)/CSc1nnc(-c2cccnc2)n1Cc1ccco1 | inactive | – |
| Cc1ccc(N(C(=O)CC2NC(=O)NC2=O)C2(C(=O)NC3CCCC3)CCCCC2)cc1 (stereo unspecified) | inactive | – |
| O=C(c1c(Cl)nc2sccn12)N1CCCc2ccccc21 | inactive | – |
| Cc1ccc(C(c2nnnn2CS(=O)(=O)c2ccc(C)cc2)N2CCC(C(N)=O)CC2)cc1 (stereo unspecified) | inactive | – |

| SMILES | activity change, negative = inhibition | Potency |
| --- | --- | --- |
| Cc1n[nH]c(C)c1S(=O)(=O)N1CCCC(C(=O)NCC2COc3ccccc3O2)C1 (stereo unspecified) | inactive | – |
| CCC1CCCCN1C(=O)Nc1cccc(NC(=O)N2CCCCC2CC)c1 (stereo unspecified) | inactive | – |
| CCN(CC)S(=O)(=O)c1ccc2nc(CSc3nnnn3-c3ccc(O)cc3)[nH]c2c1 | inactive | – |
| CCS(=O)(=O)N(C)[C@@H]1c2cc(C#N)ccc2OC(C)(C)[C@H]1O | inactive | – |
| CS(=O)(=O)c1ccc2nc(NC(=O)C3C4C=CC(C4)C3C(=O)O)sc2c1 (stereo unspecified) | inactive | – |
| CCOC(=O)C(C)Oc1cccc2c(=O)n(CC(=O)N3CCc4ccccc43)ccc12 (stereo unspecified) | inactive | – |
| COc1ccc(OC)c(C(=O)c2ccc(C(=O)O)cc2)c1 | inactive | – |
| N#CCC(=O)NC(=O)NCC1CC1 | inactive | – |
| CCCOC(=O)Cc1c(O)c2ccccc2[nH]c1=O | inactive | – |
| O=C1NC(c2ccncc2)Nc2sc3c(c21)CCCC3 (stereo unspecified) | inactive | – |
| COc1ccc(-c2nnco2)cc1OC | inactive | – |
| O=P(c1ccc2c(c1)OCCO2)(N1CCOCC1)N1CCOCC1 | inactive | – |
| COCCN(C(=O)CCC(=O)Nc1ccccn1)C(C(=O)NCCC(C)C)c1ccc(OC)cc1 (stereo unspecified) | inactive | – |
| CCC(=O)c1ccc(OCC(O)CN2CCN(c3cccc(C(F)(F)F)c3)CC2)cc1 (stereo unspecified) | inactive | – |
| CC1CCCCC1NC(=O)CSc1nnc(N)s1 (stereo unspecified) | inactive | – |
| O=C(Nc1cccc2c1CCCC2)C1CCN(C(=O)NC2CCCCC2)CC1 | inactive | – |
| CN(C)CCNC(=O)C(C(=O)c1ccccc1)n1ccccc1=O (stereo unspecified) | inactive | – |
| Cc1cc(/C=N/n2cnnc2)c(C)n1-c1cccc(C(=O)O)c1 | inactive | – |
| CC1CCN(c2nc3c(c(=O)[nH]c(=O)n3C)n2CCCc2ccccc2)CC1 | inactive | – |
| Cc1ccc(C(=O)Nc2ccccc2C(=O)NC2CCCCC2)cc1S(=O)(=O)N1CCOCC1 | inactive | – |
| CCOc1ccc(OCC)c(NC(=O)CN(C)S(=O)(=O)c2cccc3nsnc23)c1 | inactive | – |
| C[C@H](CCC(=O)O)[C@H]1CC[C@@H]2[C@H]3CC[C@H]4C[C@H](O)CC[C@@]4(C)[C@@H]3CC[C@@]21C | -0.353% [at 15.4 µM] | – |
| CCOC(=O)C1C(=O)OC2(CCCC2)C1C(=O)OCC (stereo unspecified) | inactive | – |
| Cn1c(=O)c2c(ncn2CC(=O)N2CCN(c3ccccc3)CC2)n(C)c1=O | inactive | – |
| O=C1OC(C(O)CO)C(O)=C1O (stereo unspecified) | -0.826% [at 3.08 µM] | – |
| CCCCCCCCCc1ccc(OCCOCCOCCOCCOCCOCCOCCOCCOCCO)cc1 | inactive | – |

| SMILES | activity change, negative = inhibition | Potency |
| --- | --- | --- |
| COc1ccc(OC)c(CN2C(=O)CCC2(C)C(=O)NC2CCCCCC2)c1 (stereo unspecified) | inactive | – |
| CO[C@H]1COC(=O)[C@@H](C)NC(=O)C/C=C\[C@@H](C)[C@H](OC)COC(=O)C/C=C\[C@@H]1C | -2.28% [at 15.4 µM] | – |
| N#Cc1c(NC(=O)CSc2nc3ccccc3c(=O)n2Cc2ccco2)sc2c1CCCC2 | inactive | – |
| CN1CCc2nc(-c3ccccc3)c(-c3ccccc3)cc2C1 | -0.939% [at 15.4 µM] | – |
| COC(=O)[C@@H]1C[C@@]2(O)[C@@H](O)[C@@H](O)[C@@H](O)C[C@H]2N1Cc1ccc(C)s1 | inactive | – |
| Cc1ccc(S(=O)(=O)c2c(N)n(C)c3nc4ccccc4nc23)cc1 | inactive | – |
| C=CCSc1nc2c(c(=O)[nH]1)C(C(C)C)C(C#N)=C(N)O2 (stereo unspecified) | inactive | – |
| Cn1cnc2c1c(=O)n(Cc1c(Cl)cccc1Cl)c(=O)n2C | inactive | – |
| CC(=O)O[C@]1(C(C)=O)CC[C@@H]2[C@@H]3C=C(C)C4=CC(=O)CC[C@@]4(C)[C@H]3CC[C@]21C | inactive | – |
| Cc1ccc(NC(=O)CN2CCC3(O)CCCCC3C2c2ccc3c(c2)OCO3)c(C)c1 (stereo unspecified) | inactive | – |
| COCc1nc2ccccc2n1Cc1ccccc1Br | inactive | – |
| CCCC(=O)N1c2ccc(-c3csc(N)n3)cc2CC1C (stereo unspecified) | inactive | – |
| COc1ccc(-c2nc3cnc(OC)nc3n(Cc3ccc(F)cc3)c2=O)cc1 | inactive | – |
| O=C(c1cnccn1)N1CCC2(CCN(Cc3cc(C(F)(F)F)cc(C(F)(F)F)c3)CC2)CC1 | inactive | – |
| O=C(NCCSc1ccccc1)c1ccco1 | inactive | – |
| CCCCCOC(=O)NCCOC(=O)Nc1ccc(C(=O)OCC)cc1 | inactive | – |
| c1ccc(-c2noc(-c3cccs3)n2)nc1 | inactive | – |
| Cc1cc(C)cc(OCc2nnc(SCC(=O)OC3CCCCC3)o2)c1 | inactive | – |
| O=C(COc1ccc(S(=O)(=O)NCCc2ccccc2)cc1)N1CCCC1 | inactive | – |
| COc1cccc([C@H]2Oc3ccc(OC)cc3/C(=N\OCC[C@@H]3C=C[C@H](OC(C)=O)[C@H](COC(C)=O)O3)[C@@H]2O)c1 | 1.43% [at 15.4 µM] | – |
| COc1ccc(S(=O)(=O)NC(CC(=O)NCc2ccccc2OC)c2ccco2)cc1 (stereo unspecified) | inactive | – |
| Fc1ccc(-c2ccc(-c3nn4c(-c5ccco5)nnc4s3)o2)cc1 | inactive | – |
| Cc1cn(COC/C=C/c2ccccc2)c(=O)[nH]c1=O | inactive | – |
